# Records with an inconclusive call do not appear. Unmarked numbers belong to inactive results. Activity calls are given as the source filed them. Calls follow the shape of the dose curve; as a rule, active = well fitted cell-killing curve with a large enough effect; inconclusive = small, poorly fitted or top-dose-only effect, or effect the other way; inactive = no such curve, though single readings can be large or run the other way. Non-standard residues stand in square brackets, D forms with d. Residues, ends and D or L forms follow the SMILES beside them. *: point of attachment. Sta = CC(C)C[C@H](N)[C@@H](O)CC(=O)O; Isovaleryl = CC(C)CC(=O)*
# Experiment: Quantitative High-Throughput drug screen in 47 multiple myeloma cell lines against the NCATS MIPE library collection: KMS20_JCRB cell viability assay (AID 1918973); also: nearly all actives have a fitted effect of over 45% in size
# Details: CellTiter-Glo ATP, 48 h; series mostly up to 45.8 µM; viability (% of DMSO): at the top concentration
# Summary of the method: (§1)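 Viability readout: CellTiter-Glo luminescence following 5 min room-temperature incubation with reagent. Prior exposure: 48 h, 37C, humidified 5% CO2, 500 cells per well.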
# Potency is read from the fitted curve at half-maximal effect.
Structure (SMILES),Potency,viability (% of DMSO)
COc1cc2c(N3CCN(C(=O)Nc4ccc(OC(C)C)cc4)CC3)ncnc2cc1OCCCN1CCCCC1,5.26 µM (active),–
CNC[C@H](O)c1ccc(O)c(O)c1,10.8 µM (active),–
CC(C)CC(=O)N[C@H](C(=O)N[C@H](C(=O)N[C@@H](CC(C)C)[C@@H](O)CC(=O)N[C@@H](C)C(=O)N[C@@H](CC(C)C)[C@@H](O)CC(=O)O)C(C)C)C(C)C (Isovaleryl-VV[Sta]A[Sta]-OH),–,82.7%
CS(=O)(=O)OCCCCOS(C)(=O)=O,–,115%
C[C@H](Cn1cnc2c(N)ncnc21)OCP(=O)(O)O,–,124%
O=C(NCC1CCCCN1)c1cc(OCC(F)(F)F)ccc1OCC(F)(F)F (centres undefined),7.43 µM (active),–
CC1(C)C(=O)N(CCN2CCC(C(=O)c3ccc(F)cc3)CC2)c2ccccc21,4.18 µM (active),–

# Experiment: Quantitative High-Throughput drug screen in 47 multiple myeloma cell lines against the NCATS MIPE library collection: KMS21BM_JCRB cell viability assay (AID 1918974)
# Details: ATP luminescence, 48 h; viability: at 45.8 µM (top of the series) unless noted
# Summary of the method: as §1
Structure (SMILES),viability,Potency
CCC1=C(C)CN(C(=O)NCCc2ccc(S(=O)(=O)NC(=O)NC3CCC(C)CC3)cc2)C1=O (centres undefined),134%,–
O=C(c1ccccc1)c1ccc2n1CCC2C(=O)O (centres undefined),193%,–
Nc1ccc(S(N)(=O)=O)cc1,191%,–
COc1cc2c(cc1OC)C1CC(=O)C(CC(C)C)CN1CC2 (centres undefined),–,20.9 µM (active)
O=C(O)c1cccc(-c2noc(-c3ccccc3F)n2)c1,121% (active),–

# Experiment: Quantitative High-Throughput drug screen in 47 multiple myeloma cell lines against the NCATS MIPE library collection: KMS26_JCRB cell viability assay (AID 1918975); also: nearly all actives have a fitted effect of over 45% in size
# Details: KMS26 myeloma cells viability, CellTiter-Glo ATP, 48 h; series mostly up to 45.8 µM; viability (% of DMSO): at the top concentration
# Summary of the method: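 Myeloma cell lines, 500 cells per well, exposed to MIPE 4.0 library compounds for 48 h at 37C, 5% CO2. Viability from ATP by CellTiter-Glo luminescence; normalised to DMSO (100%) and media-only (0%) wells.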
Structure (SMILES),Potency,viability (% of DMSO)
CCN(CC)CCOc1ccc(Nc2ncc3cc(-c4c(Cl)cccc4Cl)c(=O)n(C)c3n2)cc1,5.26 µM (active),–
Nc1cc(C(Cl)=C(Cl)Cl)c(S(N)(=O)=O)cc1S(N)(=O)=O,–,138%
CCC1=C(C)CN(C(=O)NCCc2ccc(S(=O)(=O)NC(=O)NC3CCC(C)CC3)cc2)C1=O (centres undefined),–,126%
CNC[C@H](O)c1ccc(O)c(O)c1,10.8 µM (active),–
Oc1ccc2ccccc2c1SSc1c(O)ccc2ccccc12,9.35 µM (active),–
CC(C)CC(=O)N[C@H](C(=O)N[C@H](C(=O)N[C@@H](CC(C)C)[C@@H](O)CC(=O)N[C@@H](C)C(=O)N[C@@H](CC(C)C)[C@@H](O)CC(=O)O)C(C)C)C(C)C (Isovaleryl-VV[Sta]A[Sta]-OH),–,130%
Nc1nc(N)c(N=O)c(OCC2CCCCC2)n1,13.2 µM (active),–
C[C@H](Cn1cnc2c(N)ncnc21)OCP(=O)(O)O,–,150%
O=C(c1ccccc1)c1ccc2n1CCC2C(=O)O (centres undefined),1.48 µM (active),–
CC[C@]1(O)C[C@H]2CN(CCc3c([nH]c4ccccc34)[C@@](C(=O)OC)(c3cc4c(cc3OC)N(C=O)[C@H]3[C@@](O)(C(=O)OC)[C@H](OC(C)=O)[C@]5(CC)C=CCN6CC[C@]43[C@@H]65)C2)C1,0.0372 µM (active),–
Cc1cc(O)c2c(c1)C(=O)c1cc(O)cc(O)c1C2=O,11.8 µM (active),–
Nc1ccc(S(N)(=O)=O)cc1,–,137%
Cc1cc(=O)oc2cc(O)ccc12,–,126%
NC(=O)Cc1cccc(C(=O)c2ccccc2)c1N,–,119%
COC(=O)C1=C(C)NC(C)=C(C(=O)OC(C)C)C1c1cccc2nonc12 (centres undefined),–,162%
COc1ccc(C2(C#N)CCC(C(=O)O)CC2)cc1OC1CCCC1 (centres undefined),–,140%
Cc1cc(C2CCCCC2)n(O)c(=O)c1,10.5 µM (active),–
COCCCOc1ccnc(CS(=O)c2nc3ccccc3[nH]2)c1C (centres undefined),–,130%
COc1cc2c(cc1OC)C1CC(=O)C(CC(C)C)CN1CC2 (centres undefined),–,120%
CN(C)c1ccc(O)c2c1C[C@H]1C[C@H]3[C@H](N(C)C)C(=O)C(C(N)=O)=C(O)[C@@]3(O)C(=O)C1=C2O,13.2 µM (active),–

# Experiment: Quantitative High-Throughput drug screen in 47 multiple myeloma cell lines against the NCATS MIPE library collection: MMM1_PLB cell viability assay (AID 1918976); also: nearly all actives have a fitted effect of over 35% in size
# Details: MMM1 myeloma cells viability, CellTiter-Glo, 48 h; series mostly up to 45.8 µM; viability (% of control): at the top concentration
# Summary of the method: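 ATP-based CellTiter-Glo luminescence after 48 h drug exposure (37 °C, 5% CO2) of 500 myeloma cells per well. DMSO-only wells set 100% viability, media-only wells 0%; MIPE 4.0 library added by pin tool.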
Structure (SMILES),Potency,viability (% of control)
COC(=O)N[C@H](C(=O)N[C@@H](Cc1ccccc1)[C@@H](O)CN(Cc1ccc(-c2ccccn2)cc1)NC(=O)[C@@H](NC(=O)OC)C(C)(C)C)C(C)(C)C,6.62 µM (active),–
CNC[C@H](O)c1ccc(O)c(O)c1,6.79 µM (active),–
Oc1ccc2ccccc2c1SSc1c(O)ccc2ccccc12,20.9 µM (active),–
CS(=O)(=O)OCCCCOS(C)(=O)=O,16.6 µM (active),–
O=c1c(O)c(-c2cc(O)c(O)c(O)c2)oc2cc(O)cc(O)c12,18.7 µM (active),–
O=C(c1ccccc1)c1ccc2n1CCC2C(=O)O (centres undefined),0.743 µM (active),–
CC[C@]1(O)C[C@H]2CN(CCc3c([nH]c4ccccc34)[C@@](C(=O)OC)(c3cc4c(cc3OC)N(C=O)[C@H]3[C@@](O)(C(=O)OC)[C@H](OC(C)=O)[C@]5(CC)C=CCN6CC[C@]43[C@@H]65)C2)C1,1.05 µM (active),–
Cc1cc(O)c2c(c1)C(=O)c1cc(O)cc(O)c1C2=O,18.7 µM (active),–
Cc1cc(=O)oc2cc(O)ccc12,0.296 µM (active),–
COC(=O)C1=C(C)NC(C)=C(C(=O)OC(C)C)C1c1cccc2nonc12 (centres undefined),5.9 µM (active),–
Cc1cc(C2CCCCC2)n(O)c(=O)c1,14.8 µM (active),–
N=C(N)c1ccc2cc(OC(=O)c3ccc(N=C(N)N)cc3)ccc2c1,0.935 µM (active),–
COc1cc2c(cc1OC)C1CC(=O)C(CC(C)C)CN1CC2 (centres undefined),20.9 µM (active),–
O=C(O)c1cccc(-c2noc(-c3ccccc3F)n2)c1,2.35 µM (active),–
CN(C)c1ccc(O)c2c1C[C@H]1C[C@H]3[C@H](N(C)C)C(=O)C(C(N)=O)=C(O)[C@@]3(O)C(=O)C1=C2O,18.7 µM (active),–
O=C(NCCO[N+](=O)[O-])c1cccnc1,–,113%
Cc1c(C(=O)NN2CCCCC2)nn(-c2ccc(Cl)cc2Cl)c1-c1ccc(Cl)cc1,20.9 µM (active),–

# Reference: PubChem BioAssay (NCATS)
